# Experimental data taken from PubChem BioAssay (EPA / NIEHS).
# The source made the active and inactive calls. How the source made its calls: active means hit-call score of the fitted dose curve at least 0.9, where 1 is the maximum; inactive means score below 0.9.
# Assay: Tanguay_ZF_120hpf_MUSC: Oregon State University Tanguay Lab 120 Hour Post-fertilization zebrafish Assay for Muscle Malformation (AID 2284401)
# Description: Tanguay_ZF_120hpf is a whole embryo, multiplexed endpoint assay using zebrafish larvae exposed for 120 hours post fertilization on a 96-well plate.Tanguay_ZF_120hpf_MUSC is one of one assay component(s) measured or calculated from the Tanguay_ZF_120hpf assay. It is designed to make measurements of zebrafish development as detected with brightfield microscopy of developing zebrafish embryos.Data from the assay component Tanguay_ZF_120hpf_MUSC was analyzed into 1 assay endpoints. This assay endpoint, Tanguay_ZF_120hpf_MUSC, was analyzed in the positive analysis fitting direction relative to DMSO as the negative control and baseline of activity. Using a type of morphology reporter, gain-of-signal activity can be used to understand changes in developmentals as they relate to the whole embryo. To generalize the intended target to other relatable targets, this assay endpoint is annotated to the zebrafish development intended target family, where the subfamily is myogensis.
# Zebrafish husbandry: Tropical 5D wild-type adult zebrafish were housed in at an approximate density of 1000 per 100 gallon tank at the Sinnhuber Aquatic Research Laboratory, Oregon State University, Corvallis, OR. Each tank was kept at standard laboratory conditions of 28C on a 14-h light/10-h dark photoperiod in fish water consisting of reverse osmosis water supplemented with a commercially available salt (Instant Ocean). Spawning funnels were placed into the tanks the night prior, and embryos were collected and staged. To increase bioavailability, the chorion was enzymatically removed using pronase (63.6mg/ml, >/= 3.5U/mg, Sigma-Aldrich: P5147) at 4 hours post fertilization (hpf) using a custom automated dechorionator.Chemical exposures: Six hpf dechorionated embryos were placed 1 embryo per well in a 96-well plate prefilled with 90 ul of EM using automated embryo placement systems (AEPS). Ten microliters of each row of dilution plate 2 was added to 2 exposure plates. The final DMSO concentration used was 0.64% (vol/vol). Thirty-two embryos were also exposed to 5uM trimethyltin chloride (positive control). Plates were sealed to prevent evaporation and foil covered to reduce light exposure and kept in a 28C incubator. Embryos were statically exposed until 120 hpf. At 24 hpf, embryos were assessed for photomotor response using a custom photomotor response analysis tool (PRAT) and for developmental toxicity endpoints (MO24: mortality at 24 hpf, DP: developmental progression, SM: spontaneous movement, and NC: notochord distortion). At 120 hpf, locomotor activity was measured using Viewpoint Zebralab and assessed for 13 endpoints. Zebrafish acquisition and analysis program (ZAAP), a custom program designed to inventory, acquire, and manage zebrafish data, was used to collect developmental endpoints as either present or absent (i.e., binary responses were recorded). If mortality occurred for an embryo (at either 24 or 120 hpf), the non-mortality endpoints were not measured.
SMILES,outcome,AC50
CCOC(=O)CC(=O)C(F)(F)C(F)(F)F,inactive,
O=C(O)C(F)(F)C(F)(F)C(F)(F)F,inactive,
O=C(O)C=C(C(F)(F)F)C(F)(F)F,inactive,
COC(=O)CCC(F)(F)C(F)(F)C(F)(F)C(F)(F)F,inactive,
O=S(=O)(O)CCC(F)(F)C(F)(F)C(F)(F)C(F)(F)C(F)(F)C(F)(F)C(F)(F)C(F)(F)F,inactive,
FC(F)(F)C(F)(F)C(F)(F)C(F)(F)CCI,inactive,
FC(F)(F)C(F)(F)C(F)(F)C(F)(F)C(F)(F)C(F)(F)C(F)(F)C(F)(F)F,inactive,
OCC(F)(F)C(F)(F)C(F)(F)C(F)(F)C(F)(F)C(F)F,inactive,
O=C(O)C(F)(F)C(F)(F)OC(F)(F)F,inactive,
O=C(O)C(F)(F)C(F)(F)C(F)(F)C(=O)O,inactive,
O=C(CC(=O)C(F)(F)C(F)(F)F)C(F)(F)F,inactive,
NCC(F)(F)C(F)(F)C(F)(F)C(F)(F)F,inactive,
OCCC(F)(F)C(F)(F)C(F)(F)C(F)(F)F,inactive,
FC(F)(F)C(F)(F)C(F)(F)C(F)(F)C(F)(F)C(F)(F)CC[Si](Cl)(Cl)Cl,inactive,
O=S(=O)(Cl)C(F)(F)C(F)(F)C(F)(F)C(F)(F)C(F)(F)C(F)(F)C(F)(F)C(F)(F)F,inactive,
FC(F)(F)COC(OCC(F)(F)F)OCC(F)(F)F,inactive,
OCC(F)(F)C(F)(F)C(F)(F)C(F)(F)C(F)(F)C(F)(F)C(F)(F)C(F)(F)CO,inactive,
FC(F)(F)C(F)(F)C(F)(F)C(F)(F)C(F)(F)C(F)(F)C(F)(F)Br,inactive,
O=P(O)(O)CCC(F)(F)C(F)(F)C(F)(F)C(F)(F)C(F)(F)C(F)(F)F,inactive,
C=C(C)C(=O)OCCC(F)(F)C(F)(F)C(F)(F)C(F)(F)C(F)(F)C(F)(F)F,inactive,

SMILES,outcome,AC50
FC1CC(F)(F)C(F)(F)C1(F)F (stereo not given),inactive,
O=C(F)C1(F)C(F)(F)C(F)(F)C(F)(F)C(F)(F)C1(F)F,inactive,
FC(F)(F)C(F)(F)C(F)(F)N(C(F)(F)C(F)(F)C(F)(F)F)C(F)(F)C(F)(F)C(F)(F)F,inactive,
CCO[Si](CCC(F)(F)C(F)(F)C(F)(F)C(F)(F)C(F)(F)C(F)(F)F)(OCC)OCC,inactive,
O=C(O)C(F)(F)C(F)(F)C(F)F,inactive,
O=S(=O)(OCCOC(F)(F)F)C(F)(F)F,inactive,
FC(F)(F)C(F)(F)C(F)(F)C(F)(F)C(F)(F)C(F)(F)C(F)(F)CCI,inactive,
O=C(O)C(F)(F)C(F)(F)C(F)(F)C(F)(F)C(F)(F)C(F)(F)C(F)(F)C(F)(F)Cl,,39.3 µM (active)
CO[Si](C)(CCC(F)(F)C(F)(F)C(F)(F)C(F)(F)C(F)(F)C(F)(F)F)OC,inactive,
O=S(=O)(O)C(F)(F)C(F)(F)C(F)(F)C(F)(F)C(F)(F)C(F)(F)C(F)(F)F,inactive,
O=S(=O)(O)CCC(F)(F)C(F)(F)C(F)(F)C(F)(F)F,inactive,
O=C(O)CCC(F)(F)C(F)(F)C(F)(F)C(F)(F)C(F)(F)C(F)(F)C(F)(F)F,inactive,
N=C(N)C(F)(F)C(F)(F)C(F)(F)C(F)(F)C(F)(F)C(F)(F)C(F)(F)F,inactive,
FC(F)(F)C(F)(F)C(F)(F)C(F)(F)C(F)(F)C(F)(F)CC1CO1 (stereo not given),inactive,
C=CC(=O)OCCC(F)(F)C(F)(F)C(F)(F)C(F)(F)F,inactive,
NC(=O)C(F)(F)C(F)(F)C(F)(F)C(F)(F)F,inactive,
O=P(O)(O)OCCC(F)(F)C(F)(F)C(F)(F)C(F)(F)C(F)(F)C(F)(F)F,inactive,
O=C(O)C(F)(F)OC(F)(F)C(F)(F)OC(F)(F)C(F)(F)OC(F)(F)C(F)(F)C(F)(F)C(F)(F)F,inactive,
C[Si](Cl)(Cl)CCC(F)(F)C(F)(F)C(F)(F)C(F)(F)C(F)(F)C(F)(F)F,inactive,
CN(C(=O)C(F)(F)C(F)(F)C(F)(F)F)[Si](C)(C)C,inactive,
